Test results: PubChem BioAssay (NCI)
Compounds without any hit were thinned out: in the full panel of roughly 83,000, 20% have a hit.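 For each line, cells grew in 96-well plates with the test compound present at a single concentration for 48 hours.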 Unmarked numbers belong to inactive results. Active and inactive are the calls of the source. The calls were made as follows: active = growth percent below 10; inactive = the rest.

System: HOP-62 NSCLC
Test: NCI-60 one-dose screen, 48 h (100 = growth as untreated, 0 = no growth, -100 = all killed)
Details: 10 µM unless noted

SMILES | growth
COc1cccc2cc(-c3nc(C4CCC(C(=O)O)CC4)n4ncnc(N)c34)[nH]c12 (centres undefined) | -10% (active)
CNC(=O)c1cc(Oc2ccc3nc(NC(=O)Nc4ccc(Cl)c(C(F)(F)F)c4)sc3c2)ccn1 | -31.3% (active)
C[C@@H](Oc1cc(-n2cnc3ccc(CN4CCN(C)CC4)cc32)sc1C(N)=O)c1ccccc1C(F)(F)F | 4.73% (active)
Oc1ccc(C(c2ccc(O)cc2)C(Cl)(Cl)Cl)cc1 | 107%
C[C@H](NC(=O)c1c(N)nn2cccnc12)c1cc2cccc(C#Cc3cnn(C)c3)c2c(=O)n1-c1ccccc1 | 11.8%
COc1cc(CCc2cc(NC(=O)c3ccc(N4C[C@@H](C)N[C@@H](C)C4)cc3)n[nH]2)cc(OC)c1 | 38.1%
CNC(=O)CN1CCC(Oc2cc3c(Nc4cccc(Cl)c4F)ncnc3cc2OC)CC1 | 38.3%
Cc1oc2c(C(=O)N/N=C\c3ccc(O)cc3O)c[nH]c2c1C | 20.9%
CCCCCc1ccc(C)cc1OC(=O)CCl | 109%
COc1cc2ncnc(Oc3cccc(NC(=O)Nc4cc(C(C)(C)C(F)(F)F)on4)c3)c2cc1OC | 37.1%
COc1cc(Nc2ncc3c(n2)-c2ccc(Cl)cc2C(c2c(F)cccc2OC)=NC3)ccc1C(=O)O | 50.2%
CC[C@H](Nc1ncnc2nc[nH]c12)c1nc2cccc(F)c2c(=O)n1-c1ccccc1 | 75.6%
CN1CCN(CCOc2cc(OC3CCOCC3)c3c(Nc4c(Cl)ccc5c4OCO5)ncnc3c2)CC1 | 29.7%
Nc1nc(Nc2ccccc2)c(C=Nc2ccccc2)c(=O)[nH]1 | 73.7%
CNC(=O)c1cc(Oc2cccc3nc(Nc4ccc(Oc5ccccc5)cc4)ccc23)ccn1 | 92%
CN1CC[C@@H](c2c(O)cc(O)c3c(=O)cc(-c4ccccc4Cl)oc23)[C@@H]1CO | -21.2% (active)
Cc1[nH]n(C(N)=S)c(=O)c1N=Nc1ccc(S(=O)(=O)Nc2ccncn2)cc1 | 103%
COCCN1CCN(Cc2ccc(-c3n[nH]c4c3C(=O)c3c(NC(=O)NN5CCOCC5)cccc3-4)cc2)CC1 | -30.7% (active)
CN(c1ncccc1CNc1nc(Nc2ccc3c(c2)CC(=O)N3)ncc1C(F)(F)F)S(C)(=O)=O | -13.3% (active)
COc1cc(N2CCC(N3CCN(C)CC3)CC2)ccc1Nc1ncnc(Nc2ccccc2S(=O)(=O)C(C)C)n1 | 86.7%

SMILES | growth
O=C(COc1ccc(/C=C2\Cc3ccc(Cl)cc3C2=O)cc1)Nc1nccs1 | 101%
O=C(c1ccc(/C=C/c2n[nH]c3ccccc23)cc1)N1CCNCC1 | 16.5%
O=C(O)C1(Cc2cccc(Nc3nccs3)n2)CCC(Oc2cccc(Cl)c2F)CC1 (centres undefined) | 49.8%
Cc1cc(O)cc(-c2c(-c3ccnc(-c4cccnc4)c3)cnn2C)c1 | 67.2%
Cc1c(CN2CCN(C(=O)[C@H](C)O)CC2)sc2c(N3CCOCC3)nc(-c3cnc(N)nc3)nc12 | -10.3% (active)
CN1CCN(c2ccc(C(=O)Nc3n[nH]c4ccc(Cc5cc(F)cc(F)c5)cc34)c(NC3CCOCC3)c2)CC1 | -34.8% (active)
C#Cc1cccc(Nc2ncnc3cc(OCCOC)c(OCCOC)cc23)c1 | 63%
COc1ccc(Nc2ncccc2NC(=O)c2cn(Cc3cccc(Oc4ccccc4)c3)nn2)cc1 | 106%
O=C1NC(=O)[C@@H](c2cn3c4c(cccc24)CCC3)[C@@H]1c1c[nH]c2ccccc12 | 5.24% (active)
Cc1cc(-c2cc(O)ccc2Cl)cc2nnc(Nc3ccc(OCCN4CCCC4)cc3)nc12 | -66.1% (active)
C=CCN(/C=C1/C(=O)O[C@H](COC)[C@@]2(C)C1=C(O)C(=O)C1=C2[C@H](OC(C)=O)C[C@]2(C)C(=O)CC[C@@H]12)CC=C | 16.5%
CNC(=O)c1nn(C)c2c1C(C)(C)Cc1cnc(Nc3ccc(N4CCN(C)CC4)cc3)nc1-2 | -9.46% (active)
CC(C)Nc1cc(-c2c[nH]c(C(=O)N[C@H](CO)c3cccc(Cl)c3)c2)c(Cl)cn1 | 28.6%
COc1ccc(Cc2cc(-c3ccccc3C)n[nH]c2=O)cc1 | 97.8%
CC(C)[C@@H]1CC[C@@H]2[C@@H]1[C@H](OC(=O)/C=C/c1ccccc1)[C@]1(C(C)C)C[C@@H](OC(=O)CO)[C@@]2(C)O1 | 87.4%
Cc1ncc(-c2ccnc(Nc3ccc(S(C)(=O)=O)cc3)n2)n1C(C)C | -14% (active)
C/C=C/C=N/NC(=S)Nc1ccccc1 | 86%
Cc1nn(-c2ccccc2)c2c1N=c1s/c(=C\c3cn(-c4ccccc4)nc3-c3ccc(Cl)cc3)c(=O)n1C(C)N2 (centres undefined) | 102%
COc1cc2c(cc1OCCCN1Cc3ccc(OCCCCC(=O)N4CCC(CCN5CCCC5)CC4)cc3C1)N=C(N)C21CCCC1 | 79.9%
